Compounds with a hit are over-represented: about 19% of the library has one in this group of screens.
Giardia killer – Giardia lamblia killing; AID 540267; 340,000 compounds, 0.15% hits; Giardia lamblia trophozoite viability; activity change, % at 7.66 µM, hits read low; in the data active = activity change below about -80%; inconclusive = between about -30% and that limit;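 also: parasites exposed to compound for two days anaerobically before the ATP read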
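Killing of trophozoites was scored by loss of ATP luminescence after a 48 hrs anaerobic exposure to compounds at 37 deg C, using 100 cells per well.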
ELG1 DNA repair – ELG1-dependent DNA repair inhibition | HEK293T ELG1-luciferase reporter, luminescence, 16 h; DNA damage induced by 5-fluorouridine | Potency, µM (titrated, usually from 46.1 µM), for the others: top-dose activity change, negative = inhibition, usual class: inhibitors | 330,000 compounds, 2.3% hits | AID 504467; also: potency is read from the fitted curve at half-maximal effect; nearly all actives have a fitted effect of over 55% in size
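In this reporter screen, reduction of luminescence relative to DMSO vehicle indicated activity. Compounds and 5-fluorouridine were added together to 2,000 cells per well, incubated for 16 hr at 37 °C, then developed with ONE-Glo.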
DT40 TDP1 no CPT – qHTS for Inhibitors of human tyrosyl-DNA phosphodiesterase 1 (TDP1): qHTS in cells in absence of CPT | 420,000 compounds, 15% hits | Potency, µM (highest dose often 46.2 µM), for the others: top-dose activity change, negative = growth inhibition, most hits filed as inhibitors | DT40 Tdp1-/- hTDP1 cells, no CPT, ATP luminescence, 48 h; also: potency is read from the fitted curve at half-maximal effect; nearly all actives have a fitted effect of over 55% in size
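Chicken DT40 Tdp1-/- cells stably complemented with human TDP1 were seeded at 400 cells/well with DMSO in place of 20 nM camptothecin. After compound pinning, cells grew at least 48 hr at 37 °C; viability read by CellTiter-Glo luminescence.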
IL-1B inflam inh – inhibitors of inflammasome signaling (IL-1 beta secretion); THP-1 LPS/ATP IL-1B secretion, AlphaLISA, 16 h; stronger effect = lower value; AID 743279; 360,000 compounds, 4.7% hits; activity change, % at 57.5 µM; in the data active = activity change below about -50%; inconclusive = mostly about -30% to -49%
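THP-1 cells pretreated 1 hr with compounds (up to 57.5 uM final), then stimulated with LPS (250 ng/mL final) plus ATP (1.25 mM final); secreted IL-1B measured by AlphaLISA after 16 hr, decreased signal indicating inhibition.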
TDP1 inh – blocks human tyrosyl-DNA phosphodiesterase 1; Q9NUW8; recombinant TDP1, AlphaScreen DNA substrate cleavage; Potency, µM (highest dose often 130 µM), inactives show top-dose activity change, negative = inhibition, actives largely listed as inhibitors; 350,000 compounds, 0.28% hits; AID 485290; also: potency is read from the fitted curve at half-maximal effect; nearly all actives have a fitted effect of over 40% in size
Target sequence (Q9NUW8 whole entry, looked up): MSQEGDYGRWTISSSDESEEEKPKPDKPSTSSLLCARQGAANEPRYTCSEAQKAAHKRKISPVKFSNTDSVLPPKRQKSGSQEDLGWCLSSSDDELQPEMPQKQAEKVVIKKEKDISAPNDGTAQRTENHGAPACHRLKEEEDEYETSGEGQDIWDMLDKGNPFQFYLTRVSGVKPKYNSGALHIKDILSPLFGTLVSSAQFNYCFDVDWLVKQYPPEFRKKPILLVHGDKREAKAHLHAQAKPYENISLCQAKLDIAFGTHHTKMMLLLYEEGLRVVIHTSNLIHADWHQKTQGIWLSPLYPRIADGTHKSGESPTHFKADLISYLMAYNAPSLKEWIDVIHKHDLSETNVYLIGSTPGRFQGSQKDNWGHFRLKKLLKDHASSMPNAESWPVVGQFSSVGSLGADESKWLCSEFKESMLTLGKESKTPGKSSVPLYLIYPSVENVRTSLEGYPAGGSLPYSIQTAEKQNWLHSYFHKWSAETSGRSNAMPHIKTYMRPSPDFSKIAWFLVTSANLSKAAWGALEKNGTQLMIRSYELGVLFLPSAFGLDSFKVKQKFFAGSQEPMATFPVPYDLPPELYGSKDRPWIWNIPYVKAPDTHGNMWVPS
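Compounds were preincubated with Tdp1 (1 nM final) for 15 min at room temperature before substrate (15 nM final) started a 5 min reaction; beads (10 ug/ml final) were then added for 10 min before AlphaScreen detection.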
TDP1 cell CPT – growth inhibition of DT40 Tdp1-/-;hTDP1 cells with camptothecin (screen for TDP1 inhibitors) | 420,000 compounds, 12% hits | Potency, µM (series often up to 46.2 µM), without a hit: top-dose activity change, negative = growth inhibition, most hits filed as inhibitors | chicken DT40 Tdp1-/-;hTDP1 cells + 20 nM CPT, ATP luminescence, 48 h; also: potency is read from the fitted curve at half-maximal effect; nearly all actives have a fitted effect of over 55% in size
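Chicken DT40 Tdp1-/- cells stably complemented with human TDP1 were seeded at 400 cells/well in medium containing 20 nM camptothecin, exposed to pin-transferred compounds, and grown at 37 °C for at least 48 hr. Viability was read as ATP luminescence.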
Active calls of the source: *; ? = inconclusive; nt = no result given; [ ] = remark or other dose. Unless noted, calls follow the shape of the dose curve; as a rule, active = well fitted curve in the direction sought with a large enough effect; inconclusive = small, poorly fitted or top-dose-only effect, or another doubt; inactive = no such curve, though single readings can be large; an effect the other way counts as inactive or inconclusive. % is scaled to controls: 0 for no effect and ±100 for the full control effect.

SMILES	Giardia killer	ELG1 DNA repair	DT40 TDP1 no CPT	IL-1B inflam inh	TDP1 inh	TDP1 cell CPT
Cc1ccc(C(=O)C[n+]2ccc(Cc3ccccc3)cc2)cc1	-16	7.3µM*	5.8µM*	?	-6%	5.8µM*
Brc1ccc(C2=Nc3cccc4cccc(c34)N2)o1	-9	?	8.2µM*	0	3%	6.5µM*
c1ccc(CCc2cc3ccccc3[nH]2)cc1	-24	?	?	-11	-4%	-3%
C/[N+]([O-])=C\c1coc2ccccc2c1=O	1	19%	-15%	-6	4%	7%
CC(C)CC(C(=O)NCCc1ccccc1)N1Cc2ccccc2C1=O (stereo not given)	nt	nt	21µM*	nt	5%	?
CN(c1ccccc1)S(=O)(=O)c1ccc(Cl)c(C(=O)Nc2nc3ccccc3[nH]2)c1	6	23µM*	15µM*	?	9%	15µM*
CCOC(=O)c1cnc2ccc(C(=O)OC)cc2c1NCCN1CCOCC1	9	-21%	-18%	-27	2%	?
CCN(c1ccccc1)S(=O)(=O)c1ccc(Cl)c(NC(=O)CN2C(=O)NC3(CCCC3)C2=O)c1	10	-7%	18µM*	?	2%	?
CCCCNS(=O)(=O)c1ccc2nc(SCC(=O)Nc3ccccc3)[nH]c2c1	-9	?	16µM*	0	5%	-1%
COc1ccc(C(=O)CC(C#N)c2ccc3c(c2)OCO3)cc1OC (stereo not given)	nt	nt	21µM*	-10	nt	?
CCn1ccc2c(OCC(=O)Nc3ccc(C(C)=O)cc3)cccc2c1=O	nt	nt	9.2µM*	nt	5%	?
O=c1c2oc3ccccc3c2ncn1Cc1ccc(Br)cc1	nt	nt	-17%	nt	0%	-8%
O=C(CNC(=O)COc1ccccc1)NCc1cccnc1	-8	0%	-11%	25	4%	11%
O=C(CC(C(=O)O)P(=O)(c1ccccc1)c1ccccc1)c1ccccc1 (stereo not given)	5	23%	0%	-50*	0%	-19%
CC1=NN(c2nc3ccccc3[nH]2)C(=O)C1Cc1ccccc1 (stereo not given)	-23	?	1.3µM*	62	10%	1µM*
CCn1c(=O)cc(OCC(=O)N2CCN(c3cccc(C(F)(F)F)c3)CC2)c2ccccc21	-16	?	23µM*	6	10%	16µM*
Cc1cccc(-n2c(C)cc(/C=N/O)c2C)c1	14	13%	-2%	-6	5%	-5%
CCOC(=O)Cc1csc(N/N=C\c2cccc(Br)c2)n1	-7	21%	?	22	7%	13µM*
CC(=O)Nc1ccc(NC(=O)c2cc(-c3ccccc3)nc3ccccc23)cc1	10	?	12µM*	-18	5%	?
C=CC[n+]1c(-c2ccc(OCC)cc2)csc1NNC(=O)Nc1ccccc1	5	?	5.8µM*	-22	8%	7.3µM*
COC(=O)c1sc(N2C(=O)c3oc4cc(C)c(C)cc4c(=O)c3C2c2ccccc2F)nc1C (stereo not given)	nt	nt	1%	nt	1%	8%
CC1C(=O)N(Cc2cn(CCC3OCCO3)nn2)CCS(=O)(=O)N1Cc1ccc(-c2ccc(Cl)c(Cl)c2)cc1 (stereo not given)	nt	nt	6.5µM*	-19	nt	15µM*
COCCNC(=O)C1(C)CCCN(Cc2cc(-c3ccccc3)nn2C)C1 (stereo not given)	nt	nt	?	-16	nt	?
CC(=O)Nc1ccc(S(=O)(=O)N2CC3(C)CC2CC(C)(C)C3)cc1 (stereo not given)	4	4%	?	47	5%	-6%
Cc1ccc(-c2ccc(CN3C(C(C)C)C(=O)N(Cc4cn(Cc5ccco5)nn4)CCS3(=O)=O)cc2)cc1 (stereo not given)	nt	nt	18µM*	-10	nt	18µM*
SMILES	Giardia killer	ELG1 DNA repair	DT40 TDP1 no CPT	IL-1B inflam inh	TDP1 inh	TDP1 cell CPT
CC1(C(=O)NS(=O)(=O)Cc2cccc(Cl)c2)CCN1C(=O)Cc1cccs1 (stereo not given)	nt	nt	-12%	5	nt	-19%
CCOc1ccc(N=NC2C(=O)N(C(N)=S)N=C2C)cc1 (stereo not given)	3	?	?	15	nt	-6%
CCC(=O)N/N=C/c1ccc(-c2ccc(Cl)cc2)o1	2	15%	-14%	-18	3%	5%
Cn1nc(C(C)(C)C)cc1NC(=O)C1(C)CCN1C(=O)CC(c1ccccc1)c1ccccc1 (stereo not given)	nt	nt	18µM*	-20	nt	18µM*
COc1cc(OC)cc(C(=O)OCC(=O)Nc2cccc(S(=O)(=O)NC3=NCCCCC3)c2)c1	9	?	21µM*	8	0%	?
COc1ccc(NS(=O)(=O)c2cc(NC(=O)c3ccc(=O)[nH]n3)ccc2N2CCOCC2)cc1	0	15%	?	4	-4%	?
CCc1ccc(C=O)cc1	nt	nt	0%	nt	nt	0%
COc1ccc(NC(=O)c2cc3c(Cl)nc4ccccc4c3s2)c(OC)c1	0	12%	?	-10	-5%	?
CC1=C(c2ccc(C)c(C)c2)S(=O)(=O)N=C1N1CCC(C(=O)NCc2ccc(C)o2)CC1	nt	nt	-17%	nt	-3%	4%
Cc1cc(C)nc(N/N=C/c2cc(Br)ccc2O)n1	-1	?	3.7µM*	126	11%	5.2µM*
COc1ccc(NC(=O)Cn2c(C)cc3ccccc3c2=O)c(OC)c1	nt	nt	-7%	nt	6%	6%
COc1cc(OC)c2c(-c3ccccc3)cc(=O)oc2c1C(CCN1CCCC1)c1ccc2c(c1)OCO2 (stereo not given)	-10	24%	?	-21	14%	?
COC(=O)C(Cc1ccc(OC(=O)c2ccccc2Cl)cc1)N1Cc2ccccc2C1=O (stereo not given)	20	?	?	-13	5%	?
Cc1ccc(-c2nn(-c3ccccc3)cc2/C=C2\SC(=S)N(CC(=O)O)C2=O)cc1	9	12%	?	0	2%	?
CCc1ccc(C(O)c2ncc(-c3ccccc3OC)[nH]2)cc1 (stereo not given)	nt	nt	18µM*	33	nt	23µM*
O=C(Nc1cccc2ncccc12)c1ccc([N+](=O)[O-])o1	-80*	?	16µM*	-93*	0%	12µM*
Cc1ccc(C(=O)COC(=O)C(Cc2c[nH]c3ccccc23)NC(=O)c2ccc(C(C)(C)C)cc2)cc1 (stereo not given)	nt	nt	23µM*	nt	0%	18µM*
CC1Cc2ccccc2N1C(=O)c1cc2c(=O)n3ccccc3nc2n1C (stereo not given)	10	?	?	-30	2%	12µM*
CCOc1ccc(CCNC(=O)CN2CCN(Cc3ccc(Cl)cc3)C2=O)cc1OCC	nt	nt	?	nt	5%	-29%
N#Cc1nc(N2CCOCC2)nc(N2CCOCC2)n1	1	16%	26µM*	-1	-7%	18µM*
COc1ccc(CSc2ccc(-c3nc4ccccn4c3NCc3ccccc3)cc2OC)cc1	1	?	8.2µM*	?	2%	9.2µM*
CCOc1ccc(Nc2nc(N)c3ccccc3n2)cc1	?	?	?	-91*	nt	7.3µM*

From PubChem
